Active and inactive are the calls of the source.
Tests used:
[1] = tested on: Human papillomavirus type 1a protein E7 (residues 44-93); assay: HPV1a E7 fragment binders on microarrays, primary screen, biochemical, small-molecule microarray, residues 44-93, 635 nm fluorescence (AID 1108); conditions: small-molecule microarray binding, fluorescence 635 nm; higher = more signal;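 note: E7 fragment applied at 1 µg/mL in TBST for 1 h at 4 C; score combines spot fluorescence with its signal to noise ratio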
[2] = modulators of HCV replicon luciferase signal, primary screen, HCV replication inhibitor project, Huh7 cells, luciferase reporter (AID 1109); conditions: 48 h, higher = more signal;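 note: huh7 hepatoma cells harbouring a luciferase neomycin HCV replicon reporter; luciferase luminescence as measure of HCV replicon replication; test concentration not given here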
[3] = target: Left-right determination factor 2 (Homo sapiens) (UniProt O00292); assay: LEFTY2 binders on small-molecule microarrays, primary screen, biochemical, small-molecule microarray, 635 nm fluorescence scan (AID 1110); conditions: LEFTY2 binding, higher = more signal
Sequence of Left-right determination factor 2 (Homo sapiens) (O00292 whole entry, looked up): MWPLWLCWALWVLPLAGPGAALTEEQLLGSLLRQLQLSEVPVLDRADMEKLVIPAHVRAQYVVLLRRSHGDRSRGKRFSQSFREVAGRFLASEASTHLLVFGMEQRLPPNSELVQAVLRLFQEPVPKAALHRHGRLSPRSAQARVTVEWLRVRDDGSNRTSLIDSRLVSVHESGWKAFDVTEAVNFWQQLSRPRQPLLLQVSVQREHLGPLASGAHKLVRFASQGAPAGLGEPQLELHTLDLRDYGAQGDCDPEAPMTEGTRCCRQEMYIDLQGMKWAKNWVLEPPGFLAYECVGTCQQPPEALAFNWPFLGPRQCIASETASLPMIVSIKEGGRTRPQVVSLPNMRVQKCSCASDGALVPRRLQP

[4] = target: Calmodulin-1 (Homo sapiens) (UniProt P0DP23); assay: CALM1 binders on microarrays, EGTA buffer, profiling panel, biochemical, small-molecule microarray, Cy5-labelled CALM1 (AID 1111); conditions: Cy5-CALM1 binding fluorescence, higher = more signal;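 note: labelled calmodulin applied in Tris saline Tween buffer holding calcium plus EGTA and DTT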
[5] = target: Calmodulin-1 (Homo sapiens) (UniProt P0DP23); assay: calcium-bound CALM1 binders on microarrays, profiling panel, artefact control for SMM control-protein annotation, biochemical, small-molecule microarray, Cy5-labelled CALM1, plus calcium (AID 1112); conditions: Cy5-CALM1 binding fluorescence, higher = more signal;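 note: score merges spot fluorescence with signal to noise from triplicate slides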
[6] = small-molecule microarray binders of probe aWnt5a, primary screen, biochemical, biotinylated probe, 635/667 nm fluorescence (AID 1113); conditions: higher = more signal;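 note: score merges 667 nm fluorescence intensity with signal-to-noise per printed feature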
[7] = small-molecule microarray binders of probe aShh, primary screen, biochemical, biotinylated probe, 635/667 nm fluorescence (AID 1114); conditions: higher = more signal;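 note: probe is biotin-labelled aShh protein from a stem cell growth factor screen; measures binding of labelled protein to compounds printed on the slide; score merges feature fluorescence at 667 nm with signal-to-noise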
[8] = small-molecule microarray binders of probe aNog, primary screen, biochemical, biotinylated probe, 635/667 nm fluorescence (AID 1115); conditions: higher = more signal;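 note: probe is biotinylated aNog protein used at 0.15 µg/mL for 1 h at 4 C; z-score combines 667 nm fluorescence of each spot with its signal to noise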
[9] = target: Torsin-1A-interacting protein 1 (Homo sapiens) (UniProt Q5JTV8); assay: LAP1 binders from COS7 cell lysate, primary screen, small-molecule microarray, 635/667 nm fluorescence (AID 1116); conditions: COS7-hLAP1 lysate binding, 635 nm fluorescence, higher = more signal
Sequence of Torsin-1A-interacting protein 1 (Homo sapiens) (Q5JTV8 whole entry, looked up): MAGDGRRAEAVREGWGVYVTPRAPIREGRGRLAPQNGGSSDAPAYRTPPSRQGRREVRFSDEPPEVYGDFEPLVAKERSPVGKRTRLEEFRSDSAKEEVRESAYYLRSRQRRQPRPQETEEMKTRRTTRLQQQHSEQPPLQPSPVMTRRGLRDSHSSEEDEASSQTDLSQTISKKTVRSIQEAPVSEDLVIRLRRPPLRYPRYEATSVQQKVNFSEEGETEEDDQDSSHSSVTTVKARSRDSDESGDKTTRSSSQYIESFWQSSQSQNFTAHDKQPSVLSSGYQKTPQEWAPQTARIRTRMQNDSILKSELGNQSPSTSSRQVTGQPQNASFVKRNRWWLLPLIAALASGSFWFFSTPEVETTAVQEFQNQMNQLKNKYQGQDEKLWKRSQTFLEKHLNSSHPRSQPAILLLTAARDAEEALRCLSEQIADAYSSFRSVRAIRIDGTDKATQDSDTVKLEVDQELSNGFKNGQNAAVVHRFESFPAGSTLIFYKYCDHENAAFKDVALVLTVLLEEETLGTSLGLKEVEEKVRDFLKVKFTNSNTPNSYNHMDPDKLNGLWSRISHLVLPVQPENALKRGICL

[10] = target: Alpha-bungarotoxin (Bungarus multicinctus) (UniProt P60615); assay: alpha-bungarotoxin binders on microarray, profiling panel, artefact control for SMM control protein annotation, biochemical, small-molecule microarray, Alexa647 label, 635/667 nm fluorescence (AID 1117); conditions: alpha-BTX-A647 binding fluorescence, higher = more signal
Sequence of Alpha-bungarotoxin (Bungarus multicinctus) (P60615 whole entry, looked up): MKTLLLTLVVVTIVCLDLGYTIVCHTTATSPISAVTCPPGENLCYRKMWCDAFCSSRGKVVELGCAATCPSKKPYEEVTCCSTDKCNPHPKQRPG

Albumin (Bos taurus) = Albumin (Bos taurus) (UniProt P02769); assay: bovine serum albumin binders on microarray, profiling panel, artefact control for SMM control protein annotation, biochemical, small-molecule microarray, Alexa647 label, 635/667 nm fluorescence (AID 1118); conditions: BSA-A647 binding, fluorescence 635 nm, higher = more signal;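 note: score merges 667 nm emission intensity and signal-to-noise per printed compound spot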
Sequence of Albumin (Bos taurus) (P02769 whole entry, looked up): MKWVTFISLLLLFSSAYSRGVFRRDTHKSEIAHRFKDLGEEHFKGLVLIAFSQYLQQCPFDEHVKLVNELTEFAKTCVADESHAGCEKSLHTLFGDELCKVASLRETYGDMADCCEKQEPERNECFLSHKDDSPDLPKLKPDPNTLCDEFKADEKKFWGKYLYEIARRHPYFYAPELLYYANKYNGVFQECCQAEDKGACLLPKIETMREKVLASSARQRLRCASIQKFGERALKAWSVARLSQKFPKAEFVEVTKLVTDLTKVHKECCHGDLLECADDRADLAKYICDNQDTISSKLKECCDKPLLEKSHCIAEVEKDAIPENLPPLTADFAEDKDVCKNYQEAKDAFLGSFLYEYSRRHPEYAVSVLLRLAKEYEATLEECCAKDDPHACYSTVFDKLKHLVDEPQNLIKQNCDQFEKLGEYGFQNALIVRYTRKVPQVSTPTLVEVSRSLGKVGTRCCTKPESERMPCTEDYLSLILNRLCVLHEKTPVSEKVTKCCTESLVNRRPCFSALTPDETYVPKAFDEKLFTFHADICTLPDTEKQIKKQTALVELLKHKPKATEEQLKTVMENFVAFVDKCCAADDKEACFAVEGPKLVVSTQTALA

[11] = small-molecule microarray binders of probe aXIP, primary screen, biochemical, NeuroSMM set, 635/667 nm fluorescence (AID 1119); conditions: higher = more signal, called active from +8 up or from −8 down;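 note: probe is the protein aXip251-270 applied at 1 µg/mL to compound-printed slides; binding of probe to printed compounds measured as 667 nm fluorescence plus signal to noise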
[12] = small-molecule binders of probe aNOTCH3, primary screen, biochemical, small-molecule microarray, 635/667 nm fluorescence (AID 1120); conditions: higher = more signal;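 note: probe is a biotin-tagged antibody raised against NOTCH3 rather than NOTCH3 protein; score merges spot fluorescence near 667 nm with spot signal to noise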
[13] = small-molecule binders of probe aNOTCH2, primary screen, biochemical, small-molecule microarray, 635/667 nm fluorescence (AID 1121); conditions: higher = more signal;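 note: score merges feature fluorescence read at 667 nm with its signal to noise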
[14] = target: Carbonic anhydrase 2 (Homo sapiens) (UniProt P00918); assay: CAII small-molecule binders, profiling panel, biochemical, small-molecule microarray, Alexa647-labelled CAII (AID 1122); conditions: CAII-A647 binding fluorescence, higher = more signal
[15] = COS7 lysate on small-molecule microarray, probe aHis, 635 nm (AID 1123); conditions: COS7 cell lysate, fluorescence, higher = more signal;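 note: z-score combines 667nm fluorescence intensity with signal-to-noise per printed compound spot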
[16] = compound binding in COS7 lysate, probe aLAP1, primary screen, cell lysate, small-molecule microarray (AID 1124); conditions: probe aLAP1, fluorescence, higher = more signal;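 note: lysate comes from COS7 cells expressing LAP1 and is applied at 0.3 µg/mL; score merges spot fluorescence near 667 nm with signal-to-noise over triplicate slides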
Sam68 (KHDRBS1) = assay: Sam68 small-molecule binders, primary screen, biochemical, small-molecule microarray, 635 nm fluorescence (AID 1125); conditions: small-molecule microarray binding, higher = more signal;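 note: score merges 667 nm channel intensity with signal to noise over triplicate slides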
[17] = tested on: Chordin-like protein 2 (CHRDL2); assay: CHRDL2 small-molecule binders, primary screen, biochemical, small-molecule microarray, 635 nm fluorescence (AID 1126); conditions: small-molecule microarray binding, fluorescence 635 nm; higher = more signal;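 note: printed compound slides probed with Chrdl2 protein at 4 µg/mL for 1 h at 4 C; score merges 667 nm emission intensity with signal to noise over three replicate slides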
[18] = target: Concanavalin-A (Canavalia ensiformis) (UniProt P02866); assay: ConA small-molecule binders, primary screen, artefact control for SMM control protein annotation, biochemical, small-molecule microarray, Alexa647 label, 635 nm (AID 1127); conditions: ConA-A647 binding fluorescence, higher = more signal;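 note: z combines 667 nm emission intensity with signal-to-noise across three replicate slides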
Sequence of Concanavalin-A (Canavalia ensiformis) (P02866 whole entry, looked up): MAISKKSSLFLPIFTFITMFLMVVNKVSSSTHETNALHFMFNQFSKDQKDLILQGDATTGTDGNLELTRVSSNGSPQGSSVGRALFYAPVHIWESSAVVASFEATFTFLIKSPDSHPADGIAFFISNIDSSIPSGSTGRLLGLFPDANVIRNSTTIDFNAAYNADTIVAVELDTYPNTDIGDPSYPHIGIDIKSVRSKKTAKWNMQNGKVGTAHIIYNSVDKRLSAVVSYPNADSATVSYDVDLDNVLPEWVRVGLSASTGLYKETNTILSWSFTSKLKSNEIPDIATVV

SMILES | composite z-score [1] | z-score [2] | composite z-score [3] | composite z-score [4] | composite z-score [5] | composite z-score [6] | composite z-score [7] | composite z-score [8] | composite z-score [9] | composite z-score [10] | composite z-score (Albumin (Bos taurus)) | composite Z-score [11] | composite z-score [12] | composite z-score [13] | composite z-score [14] | composite z-score [15] | composite z-score [16] | composite z-score (Sam68 (KHDRBS1)) | composite z-score [17] | composite z-score [18]
C=CCC(OC(C)=O)[C@@H]1[C@@H](N(Cc2cccc3ccccc23)C(=O)Cc2ccc(F)cc2)c2cc(OCCCO)ccc2N1C(=O)c1ccc2ccccc2n1 (stereo not given in full) | -0.829 | -0.562 | 0.226 | 0.304 | 0.398 | -0.18 | -0.123 | -0.432 | 0.0149 | 0.411 | -0.0728 | -0.486 (inactive) | -0.0125 | 0.0156 | 0.409 | 0.0549 | 0.398 | -0.301 | 0.192 | 0.483
CCCC[C@@H]1C[C@H]1[C@@H](NC(=O)c1cccs1)c1ccc(C(F)(F)F)cc1 | -0.47 | -0.152 | -0.45 | -0.501 | -1.05 | -0.0334 | 0.214 | 0.277 | -0.515 | 0.237 | -0.999 | -0.496 (inactive) | 0.0026 | -0.0859 | -0.195 | -0.559 | 0.0126 | -0.154 | 0.149 | -0.162
COC(=O)c1c(CC[C@@H](CO)NC(=O)N2CCC[C@H]2Cn2cc(Cc3ccccc3)nn2)oc(C(C)=O)c1C(=O)OC | 0.916 | 0.139 | -0.0041 | -0.128 | -0.658 | -0.0778 | -0.167 | 0.113 | 0.0411 | 0.17 | 0.0832 | -0.413 (inactive) | 0.233 | -0.133 | 0.643 | 1.33 | 0.381 | 0.694 | 0.668 | 0.488
Cc1ccc(S[C@]2(C(=O)NCC(F)(F)F)CC(=O)N(C3CCCCC3)[C@@H]2c2ccc(CO)cc2I)cc1 | 1.42 | -2.3 | 0.394 | 1.01 | -0.077 | -0.122 | 0.184 | -0.422 | 0.958 | 0.587 | 0.488 | -0.132 (inactive) | -0.046 | -0.108 | 0.369 | 2.01 | 0.159 | 1.3 | 0.0471 | 0.955
COc1ccc(-c2nc(-c3ccccc3)c3c(c2C)CO[Si]3(C(C)C)C(C)C)cn1 | 0.107 | -1.05 | 0.372 | -0.461 | -0.309 | -0.0405 | 0.0278 | -0.294 | 0.104 | 0.397 | -0.475 | 0.428 (inactive) | -0.126 | -0.0921 | 0.0924 | 0.583 | -0.209 | 0.152 | 0.151 | -0.209
CCOC(=O)C[C@H]1[C@H](OC(=O)c2cc3ccccc3oc2=O)[C@@H](NC(=O)c2ccc(-c3ccccc3)cc2)c2cc(OCCCO)ccc2N1C(=O)c1ccccc1 | 1.4 | -0.659 | 1.16 | 0.536 | -0.15 | -0.0203 | 0.199 | 0.161 | 0.959 | 0.727 | 0.551 | -0.0549 (inactive) | 0.242 | -0.0971 | 0.274 | 0.716 | -0.0433 | 1.32 | 0.475 | 0.858
COCCCNC(=O)[C@@]1(Cc2ccccc2N=[N+]=[N-])N=C(c2ccc(OCCCO)cc2)O[C@H]1c1ccccc1 | 1.41 | -1.54 | -0.394 | 0.906 | -0.257 | 0.269 | 0.142 | 1.76 | 1.63 | 0.643 | 0.533 | 0.93 (inactive) | 0.0749 | 0.0202 | 0.35 | 1.99 | 1.25 | 1.04 | 0.099 | 0.79
O=C(N1CCCCC1)[C@@]1(CCS(=O)(=O)c2ccccc2)COC(c2ccc(OCCCO)cc2)=N1 | 0.517 | -0.98 | -0.0902 | 0.695 | -0.438 | 0.0374 | -0.0064 | -0.489 | 1.51 | 0.632 | 0.107 | 0.674 (inactive) | 0.289 | 0.207 | 0.582 | 2.66 | 0.729 | 1.31 | 0.225 | 1.1
[N-]=[N+]=Nc1ccccc1[C@H]1OC(c2ccc(OCCCO)cc2)=N[C@@]1(Cc1ccccc1)C(=O)N1CCCCC1 | 1.45 | -2.13 | 0.346 | 1.53 | 0.735 | 0.299 | 0.204 | 1.28 | 2.12 | 1.53 | 0.899 | 0.498 (inactive) | 0.369 | 0.208 | 0.38 | 2.36 | 0.19 | 1.13 | 0.618 | 1.19
O=c1n(-c2ccccc2)c(=O)n2n1CC(COc1ccccc1)=C([C@H](O)CCc1ccccc1)[C@@H]2CO | 0.676 | -2.17 | 0.892 | -0.833 | -0.556 | -0.0269 | -0.338 | -0.588 | 0.0355 | 0.5 | -0.341 | 0.11 (inactive) | -0.187 | -0.0895 | -0.241 | 0.277 | -0.408 | -0.0362 | 0.315 | -0.352
[N-]=[N+]=NCc1ccccc1[C@@H]1OC(c2ccc(OCCCO)cc2)=N[C@]1(CCS(=O)(=O)c1ccccc1)C(=O)NCC(O)CO (stereo not given in full) | 0.711 | -1.2 | -0.275 | 2.14 | 0.701 | 0.0799 | 0.0062 | 0.975 | 4.4 | 2.17 | 0.979 | 0.131 (inactive) | 0.13 | 0.208 | 0.526 | 3.18 | 1.01 | 1.29 | -0.563 | 1.18

Reference: PubChem BioAssay
